The campaign covered roughly 1,100 compounds. About 420 (38%) were called active. Not all results are given here. Values without a mark were called inactive. No stated cut-off is given here; in the data, active means inhibition above about 29%; inactive means the rest.

This assay deals with Orexin/Hypocretin receptor type 1 (Homo sapiens) (UniProt O43613). Nature of the assay: OX1R (HCRTR1) antagonists, confirmation, fluorescence, CHO/OX1R cells, Fluo-8 calcium, orexin A (AID 492963).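 Further: 0% = agonist challenge alone and 100% = reference antagonist.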 As to conditions: orexin A calcium Fluo-8 fluorescence, at 5 µM, stronger effect = higher value.
Chain of Orexin/Hypocretin receptor type 1 (Homo sapiens) (O43613 whole entry, looked up): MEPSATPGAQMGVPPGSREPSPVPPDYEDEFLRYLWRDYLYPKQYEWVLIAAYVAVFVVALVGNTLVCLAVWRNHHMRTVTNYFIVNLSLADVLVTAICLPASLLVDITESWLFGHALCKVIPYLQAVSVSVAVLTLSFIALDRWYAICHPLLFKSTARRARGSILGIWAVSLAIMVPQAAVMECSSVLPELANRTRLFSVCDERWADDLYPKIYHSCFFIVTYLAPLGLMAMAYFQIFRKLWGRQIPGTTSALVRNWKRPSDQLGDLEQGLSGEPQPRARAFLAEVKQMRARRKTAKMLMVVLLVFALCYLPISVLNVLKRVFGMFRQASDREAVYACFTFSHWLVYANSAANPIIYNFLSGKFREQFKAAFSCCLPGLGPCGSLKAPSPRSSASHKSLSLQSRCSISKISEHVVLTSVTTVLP
Usually inhibition stands for the drop in the measured response relative to a control, in per cent. On to `N/C(=N\OC(=O)Nc1ccc(Cl)c(Cl)c1)c1ncc(C(F)(F)F)cc1Cl`, for which the inhibition was 29% (active).
In the case of `CN(c1ccccc1)S(=O)(=O)c1cccc(NC(=O)Cc2ccc(Cl)cc2)c1` it was 26%; in that of `CC(=O)Nc1cccc(OCC(=O)/C=C2\N(C)c3ccccc3C2(C)C)c1`, 15.6%; in that of `CC1CCCN(CC(O)COCc2ccccc2)C1` (stereo not given), 5.05%.
The result for `S=c1[nH]nc(-c2cc(-c3ccccc3)n[nH]2)n1/N=C/c1c2ccccc2cc2ccccc12` reads 38.1% (active); that for `COCc1c(C(=O)OCC(=O)Nc2ccc(OC(F)F)cc2)oc2ccccc12`, 26.3%.
In the case of `CCC(=O)N(C)C(c1ccccc1Cl)c1nnnn1-c1c(C)cccc1C` (stereo not given), the inhibition is 21.7%.
The result for `CCn1c(SCC(=O)c2ccc3ccccc3c2)nnc1-c1cccs1` reads 29.5% (active); that for `CCOc1cc(/C=C(\C#N)c2nc(-c3cccs3)c(NC(C)=O)s2)ccc1O`, 18%; that for `COc1cc(CN2CC(C)CC(C)C2)cc([N+](=O)[O-])c1O` (stereo not given), -4.4%.
In the case of `N#CC(=C1SC=CS1)c1nc(-c2ccccc2)cs1` it was 87.3% (active).
For the compound `Cc1cccc(NS(=O)(=O)c2cccc(C(=O)NNC(=O)c3ccccc3O)c2)c1`, the inhibition is 14.2%.
As for `Cc1cc(C)cc(NC(=O)C2CCCN2S(=O)(=O)c2cccc3cccnc23)c1` (stereo not given), the inhibition was 62.9% (active).
The result for `S=C(NCc1ccc(Cl)cc1)NC12CC3CC(CC(C3)C1)C2` reads 10.8%; that for `CCOc1ccc(CCNC(=O)C(CC)n2nc(C)n3c(cc4sccc43)c2=O)cc1OCC` (stereo not given), 25.3%; that for `O=C(Cn1[nH]c(=O)c2ccccc2c1=O)Nc1cccc(-c2nnc3n2CCCCC3)c1`, 24.9%.
The result for `COC(=O)c1sccc1NC(=O)CSc1ccccc1NS(=O)(=O)c1cc(Cl)ccc1Cl` reads 21.5%.
In the case of `N#Cc1nc(-c2cccc3ccccc23)oc1N` it was 40.6% (active); in that of `COc1cccc(/C=N/Nc2cc(C)nc(-c3ccccc3O)n2)c1O`, 69.7% (active); in that of `Cc1cc(C(=O)NC2CCCc3c2cnn3-c2cccc(C)c2C)c(C)o1` (stereo not given), 27.6%.
Consider `CCOC(=O)c1cccc(NC(=O)CN(c2ccc(C)cc2)S(=O)(=O)c2c(C)noc2C)c1`, for which the inhibition was 5.21%.
In the case of `Nc1nc(COC(=O)CCC(=O)c2ccc(Cl)cc2)nc(Nc2ccccc2)n1` it was 19.1%; in that of `COc1ccc(N2CC(C(=O)NCCN3C(=O)S/C(=C\c4cccnc4)C3=O)CC2=O)c(OC)c1` (stereo not given), 26.6%.
The result for `CCCCC(=O)NNC(=S)NC(=O)C(c1ccccc1)c1ccccc1` reads 58.6% (active).
Take `N#C/C(=C1\CCCN1)c1nc(-c2ccccc2)cs1`: the inhibition was 40% (active).
In the case of `CCc1ccccc1OCC(=O)Nc1ccc(C)c(S(=O)(=O)N2CCCCCC2)c1`, the inhibition is 5.4%.
For `CCOC(=O)N1CCN(C(=O)c2ccc(S(=O)(=O)Nc3cccc(C(F)(F)F)c3)cc2)CC1`, the inhibition is 15.2%.
In the case of `COc1cccc(C(=O)NC(=O)Nc2nc(C)cc(C(F)(F)F)n2)c1`, the inhibition is 35% (active).
The result for `CCOC(=O)c1c(-c2ccc(C)cc2C)csc1NC(=O)CSc1nnnn1C` reads -17.1%; that for `NC(=O)C1=C[C@@H](c2ccc3c(c2)OCO3)C[C@@H](OCCCCO)O1`, 1.6%; that for `C=CCn1c(SCC(=O)Nc2nc3ccccc3s2)nnc1-c1ccccc1O`, 48% (active).
Turning to `COc1ccccc1CNC(=O)C1CCCN(S(=O)(=O)c2cccc3cccnc23)C1` (stereo not given), the inhibition is -1.33%.
In the case of `Cc1ccccc1S(=O)(=O)N1[C@@H](c2cccc(Cl)c2)C(C(=O)O)=CC[C@H]1c1ccc(Cl)cc1` it was 43.3% (active).
In the case of `COc1ccc2sc(-c3ccc(N(C)C)cc3)c(C#CCO)c2c1` it was 25.9%; in that of `COc1cc2ccccc2cc1C(=O)Nc1ccc(N2CCOCC2)cc1`, -1.28%.
In the case of `O=C(Nc1cccc2cccnc12)c1cccc(N2C(=O)CCC2=O)c1` it was 33.2% (active).
On to `COc1ccc(/C=C/C(=O)c2ccc(NS(=O)(=O)c3ccc(C)cc3)cc2)cc1O`, for which the inhibition is 42.2% (active).
In the case of `c1coc(CNc2ncnc3ccccc23)c1` it was 24.7%.
Regarding `O=C(N/N=C/c1sc(N2CCCCC2)nc1-c1cccs1)c1cccnc1`, the inhibition is 48.1% (active).
The result for `C/C(N)=C(/C#N)C(=O)COC(=O)c1cc(-c2ccc(C)cc2)nc2ccccc12` reads -4.02%; that for `Cn1c(N)c(C(=O)COC(=O)c2ccc3ccccc3c2)c(=O)n(C)c1=O`, 30.5% (active); that for `Cc1ccc(NC(=O)COc2ccc(-n3ccnc3)cc2)cc1Cl`, 22.1%.
The result for `N#C/C(=C/c1ccc(N2CCCCC2)o1)C(=O)NCCc1c[nH]c2ccccc12` reads 48.7% (active); that for `CCOc1ccc(/C=C/C(=O)OCC(=O)c2ccccc2OC)cc1OC`, 36.1% (active).
In the case of `CC(Oc1ccc2ccccc2c1)C(=O)NNC(=S)NC(=O)c1ccco1` (stereo not given) it was 5.25%; in that of `Cc1cccc(NC(=O)Nc2cccc(Oc3c(F)c(F)c(F)c(F)c3F)c2)c1`, 12.1%.
On to `CCCc1nc2c(c(=O)c3ccccc3n2C)c(=O)n1C1CCCCCC1`, for which the inhibition is 9.14%.
In the case of `O=C(NC(Cc1c[nH]c2ccccc12)C(=O)N/N=C/c1ccc(Br)cc1)c1cccs1` (stereo not given) it was 55.8% (active); in that of `Cc1ccc(S(=O)(=O)N2CCN(c3ncnc4ccccc34)CC2)cc1`, 15%.
In the case of `O=C(Nc1cccc(NC(=O)N2CCN(c3ccccc3)CC2)c1)N1CCN(c2ccccc2)CC1` it was 37.3% (active); in that of `COc1ccc2[nH]cc(/C=C(/C#N)S(=O)(=O)c3ccccc3)c2c1`, 8.34%.
Turning to `CCOC(=O)N1CCN(c2cc(C)c([N+](=O)[O-])cc2F)CC1`, the inhibition was 17.3%.
The result for `O=C(CCCN1CCc2[nH]c3ccc(F)cc3c2C1)c1ccc(F)cc1` reads 26.4%; that for `Cc1ccc2c(C)c(C(=O)N(C)CCC3CCCCO3)oc2c1C` (stereo not given), -17.4%; that for `O=C(OC1CCOC1=O)c1ccc(-c2nc3ccccc3s2)s1` (stereo not given), 43.4% (active).
The result for `COc1cccc(/C=N/NC(=O)c2[nH]nc3c2CCc2ccccc2-3)c1O` reads 20.3%; that for `CCCN(CC(=O)Nc1ccccc1OC)C(=O)CCC(=O)c1ccc(F)cc1`, 1.45%.
The result for `CCCCCCCC(=O)NC(Nc1ccccc1OC)C(Cl)(Cl)Cl` (stereo not given) reads -23.5%; that for `Cc1cc(-c2ccc(C)c(S(=O)(=O)NC(C)Cc3ccco3)c2)on1` (stereo not given), 0.43%.
Consider `O=C1c2ccccc2S(=O)(=O)N1CC(O)Cn1c2ccccc2c2ccccc21` (stereo not given), for which the inhibition is 29.4% (active).
In the case of `O=C1C=C(c2ccc(Cl)cc2)C(=O)N1Nc1ccccc1` it was 57% (active); in that of `Cc1cc(N2CCCC2=O)cc(C)c1S(N)(=O)=O`, 1.01%.
As to `O=C(N/N=C/c1c(Cl)[nH]c2ccccc12)c1sc2ccccc2c1Cl`, the inhibition is 79% (active).
In the case of `CC(C)(C)NC(=O)CN(C(=O)c1csnn1)c1ccccc1-c1ccccc1` it was 18.8%; in that of `CC1(C)C2CC=C(/C=N/NC(=O)C3CC3)C1C2` (stereo not given), -24.5%.

For the origin of these results see PubChem BioAssay AID492963 (The Scripps Research Institute Molecular Screening Center, 2010).
